# BoNT A protease: BoNT/A light chain protease inhibitors, primary screen, biochemical, flow cytometry, MLPCN library. Botulinum neurotoxin type A light chain protease (Clostridium botulinum A str. ATCC 3502). multiplex microsphere protease substrate cleavage. hit rate 0.17% among 360,000. inhibition, % at 10 µM; also: plate controls were buffer without enzyme for full effect and enzyme alone for no effect
# SSB-PriA inh: inhibitors of Klebsiella pneumoniae PriA binding to SSB C-terminal tail, primary screen, biochemical, AlphaScreen; AID 1272365, 2023; hit rate 0.6% among 430,000; inhibition, % at 33 µM; AlphaScreen SSBct-PriA binding, biotinylated peptide; in the data active = inhibition mostly above about 37%, no sharp cut-off; inactive = mostly below about 20%;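 also: plate controls were negative control peptide for no effect and reference peptide for full effect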
# BoNT-F LC inh: BoNT/F light chain protease inhibitors, primary screen, biochemical, flow cytometry, MLPCN library. Botulinum neurotoxin type F light chain protease (Clostridium botulinum). Multiplex microsphere protease cleavage assay. inhibition, % at 10 µM. hit rate 0.22% among 360,000; in the data active = inhibition above about 35%, passing the limit was not always enough; inconclusive = no clear call, values can overlap the other calls; also: plate controls were buffer without enzyme for full effect and enzyme alone for no effect
# Autofluor counter: flagged as autofluorescent in microsphere protease counterscreen; compound autofluorescence counterscreen, microsphere flow cytometry; stronger effect = higher value; fluorescence intensity (concentration not given with the values); hit rate 3.1% among 360,000; in the data active = fluorescence intensity above about 16000; inconclusive = no clear call, values can overlap the other calls
# Anthrax LF inh2: Bacillus anthracis LF protease inhibitors, primary screen, biochemical, multiplex microsphere, MLPCN library | AID 588501, 2011 | inhibition, % at 10 µM | Lethal factor (Bacillus anthracis), P15917 | hit rate 0.12% among 360,000 | multiplex microsphere protease cleavage assay; also: plate controls were buffer without enzyme for full effect and enzyme alone for no effect
# Active calls of the source: *; u = inconclusive; x = not tested or not shown. Sampled rows, rich in hits. Any-hit rate of the full collection: about 3.1%. Rule as the data show it, unless noted: active = inhibition above about 30%; inconclusive = no clear call, values can overlap the other calls; inactive = below that.
SMILES,BoNT A protease,SSB-PriA inh,BoNT-F LC inh,Autofluor counter,Anthrax LF inh2
O=C(Nc1ccc(-c2cn3ccsc3n2)cc1)c1ccc(F)c(S(=O)(=O)N2CCOCC2)c1,-1.5,6.0,-3.3,19935*,-6.4
COC(=O)c1ccccc1NC(=O)N1c2ccccc2CC1C (stereo unspecified),u,-46.7,2.4,20425*,-2.8
O=C(NCC1CCN(C(=O)COc2ccccc2)CC1)c1cc(Br)cs1,x,-19.0,x,x,x
Fc1ccccc1OCCSc1nnnn1-c1ccccc1,-1.7,-82.9,-2.4,20510*,-2.0
COc1ccc(-n2c(SCC(N)=O)nnc2-c2ccccc2F)cc1,0.1,-18.9,-1.5,16562*,0.2
CC(C)NC(=O)NNC(=O)c1cccn(Cc2cccc(Cl)c2)c1=O,x,-28.0,x,x,x
C=CCn1c(COC)nnc1SCC(=O)c1ccc(F)cc1,u,-6.0,-2.4,16919*,-3.5
CC1(C)NC(=O)N(CC(O)CN2C(=O)NC(C)(C)C2=O)C1=O,-0.2,-5.3,0.1,23204*,-1.9
Cc1cc(C(=O)Nc2ccncc2)ccc1[N+](=O)[O-],-0.2,26.2,-1.6,3865,6.2
O=C1CC(N2CCN(Cc3ccccc3)CC2)C(=O)N1Cc1ccc2c(c1)OCO2 (stereo unspecified),x,10.0,x,x,x
Cc1cc(N2C(=O)C(=O)C(=C(O)c3ccc(Cl)cc3)C2c2cccc(Br)c2)no1 (stereo unspecified),x,-11.2,x,x,x
CC(C)(C)c1ccc(C(=O)NCC(=O)N/N=C\c2ccco2)cc1,x,-4.0,x,x,x
O=C(OCC#CCSc1nnc(-c2cccc3ccccc23)o1)c1ccc(Br)cc1,0.3,-12.3,-3.1,3587,-2.3
O=C(NCCC(O)c1ccsc1)C(=O)Nc1ccon1 (stereo unspecified),x,3.0,x,x,x
COc1ccc(CN2CCN(c3cccc(C)c3C)CC2)cc1OC,5.9,0.8,9.5,17421*,-13.7
Cc1cccc(N2CCN(C(=O)C3CCN(S(=O)(=O)N4CCOCC4)CC3)CC2)c1C,-0.5,-17.3,-3.7,5444,-5.5
Cc1ccc(-c2nnn(CC(=O)N(CC3CCCO3)C(C(=O)NC(C)(C)C)c3ccc(F)cc3)n2)o1 (stereo unspecified),u,2.3,-1.7,22682*,-2.3
N#Cc1nc(-c2ccccc2)oc1N1CCCCC1,-1.1,3.2,-4.3,8227,-5.3
Cc1ccc2cc(C)c(N3CCN(c4ccccn4)CC3)nc2c1,0.3,-13.3,-3.3,23535*,-4.0
CCC(C)NC(=O)c1ccccc1SC (stereo unspecified),0.0,-1.4,-1.2,4500,-4.4
O=C(Nc1ccccc1Cl)N1CCn2c(nc3ccccc32)C1,-0.6,-1.2,4.7,4136,-8.4
Cn1nnc2c(NN3CCOCC3)ncnc21,x,-13.0,x,x,x
CCCCOC(=O)c1ccc(-c2ccc(/C=N/NC(=S)NCC)o2)cc1,u,x,3.3,16266*,3.5
CCOC(=O)Cc1csc(NC(=O)CSc2nnc(-c3ccc(OC)cc3)n2C)n1,u,-6.9,-3.9,20591*,0.4
COc1ccccc1C1C(C(=O)NCc2ccccc2)=C(C)Nc2ncnn21 (stereo unspecified),-0.3,-4.4,-2.5,5946,-10.1
CCOc1ccc(-c2csc(C3COc4ccccc4O3)n2)cc1 (stereo unspecified),0.6,-21.5,-2.8,23266*,-0.5
COc1cc(C2Nc3cccc4cccc(c34)N2)ccc1O,-4.8,4.8,u,3240,-14.8
Cc1cc2ccccc2nc1SCC(=O)Nc1nc(-c2ccccc2)cs1,-0.3,-6.2,-2.4,16277*,-0.4
